Where a name gives a salt, the structure may show the parent alone.
Columns and labels:
Test in all cases: phenotypically active (imaging signature differs from DMSO and reproducible) at any of 0.3-9 uM (binary (1 = active, 0 = inactive)); higher = active
Details in all cases: treatment time: 24 h
[1] = test system: A549-ACTB-RAB5A
Summary of the method: (§1)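 Four wells per concentration (0.3, 1, 3 or 9 µM) were treated for 24 h in each of fifteen gene-edited reporter lines from A549, HepG2 and WPMY1 cells, then imaged live. After normalising live-cell features to solvent control wells, deviation was defined as ≥3 of 4 wells lying past the 95th percentile of control Euclidean distances. Reproducibility was defined as a median replicate Pearson correlation above the 95th percentile of non-replicates. Both had to hold for phenotypic activity.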

[2] = test system: A549-CANX-COX4
Summary of the method: as §1

[3] = test system: A549-GM130-SQSTM1
Summary of the method: as §1

[4] = test system: A549-TP53BP1-CLTA
Summary of the method: as §1

[5] = test system: A549-TUBA1B-RELA
Summary of the method: as §1

[6] = test system: HepG2-ACTB-RAB5A
Summary of the method: as §1

[7] = test system: HepG2-CANX-COX4
Summary of the method: as §1

[8] = test system: HepG2-GM130-SQSTM1
Summary of the method: as §1

[9] = test system: HepG2-TP53BP1-CLTA
Summary of the method: as §1

[10] = test system: HepG2-TUBA1B-RELA
Summary of the method: as §1

[11] = test system: WPMY1-ACTB-RAB5A
Summary of the method: as §1

[12] = test system: WPMY1-CANX-COX4
Summary of the method: as §1

[13] = test system: WPMY1-GM130-SQSTM1
Summary of the method: as §1

[14] = test system: WPMY1-TP53BP1-CLTA
Summary of the method: as §1

[15] = test system: WPMY1-TUBA1B-RELA
Summary of the method: as §1

Measured: phenotypically active

CO[C@H]1C=C2CCN(C)[C@H]2[C@@H]2c3cc4c(cc3[C@@H](O)O[C@@H]21)OCO4 [Unsevine]
inactive: [1] 0 | [2] 0 | [3] 0 | [4] 0 | [5] 0 | [6] 0 | [7] 0 | [8] 0 | [9] 0 | [10] 0 | [11] 0 | [12] 0 | [13] 0 | [14] 0 | [15] 0

CC(C)NCC(O)c1ccc(N)c(C#N)c1 (stereo not given) [Cimaterol]
inactive: [1] 0 | [2] 0 | [3] 0 | [4] 0 | [5] 0 | [6] 0 | [7] 0 | [8] 0 | [9] 0 | [10] 0 | [11] 0 | [12] 0 | [13] 0 | [14] 0 | [15] 0

Fc1ccccc1C1=NCC(=S)N(CC(F)(F)F)c2ccc(Cl)cc21 [quazepam]
inactive: [1] 0 | [2] 0 | [3] 0 | [4] 0 | [5] 0 | [6] 0 | [7] 0 | [8] 0 | [9] 0 | [10] 0 | [11] 0 | [12] 0 | [13] 0 | [14] 0 | [15] 0

C[C@]12COC(=O)C[C@@H]1CC[C@@H]1[C@@H]2CC[C@@]2(C)[C@H]1CC[C@]2(C)O [oxandrolone]
inactive: [1] 0 | [2] 0 | [3] 0 | [4] 0 | [5] 0 | [6] 0 | [7] 0 | [8] 0 | [9] 0 | [10] 0 | [11] 0 | [12] 0 | [13] 0 | [14] 0 | [15] 0

C[C@@H]1CN([C@H]2CC[C@](C#N)(c3ccc(F)cc3)CC2)CC[C@]1(C(=O)O)c1ccccc1 [levocabastine]
inactive: [1] 0 | [2] 0 | [3] 0 | [4] 0 | [5] 0 | [6] 0 | [7] 0 | [8] 0 | [9] 0 | [10] 0 | [11] 0 | [12] 0 | [13] 0 | [14] 0 | [15] 0

C#CCN(C)[C@H](C)Cc1ccccc1 [selegiline]
inactive: [1] 0 | [2] 0 | [3] 0 | [4] 0 | [5] 0 | [6] 0 | [7] 0 | [8] 0 | [9] 0 | [10] 0 | [11] 0 | [12] 0 | [13] 0 | [14] 0 | [15] 0

CC[C@H]1C[N@@]2CC[C@H]1C[C@H]2[C@@H](O)c1ccnc2ccc(O)cc12 [Hydrocupreine]
inactive: [1] 0 | [2] 0 | [3] 0 | [4] 0 | [5] 0 | [6] 0 | [7] 0 | [8] 0 | [9] 0 | [10] 0 | [11] 0 | [12] 0 | [13] 0 | [14] 0 | [15] 0

CNC(C)(C)Cc1ccccc1 [mephentermine]
inactive: [1] 0 | [2] 0 | [3] 0 | [4] 0 | [5] 0 | [6] 0 | [7] 0 | [8] 0 | [9] 0 | [10] 0 | [11] 0 | [12] 0 | [13] 0 | [14] 0 | [15] 0

COc1cc2c(cc1OC)[C@@]13CCN4CC5=CCO[C@H]6CC(=O)N2[C@H]1[C@H]6[C@H]5C[C@H]43 [Brucine]
inactive: [1] 0 | [2] 0 | [3] 0 | [4] 0 | [5] 0 | [6] 0 | [7] 0 | [8] 0 | [9] 0 | [10] 0 | [11] 0 | [12] 0 | [13] 0 | [14] 0 | [15] 0

C/C(O)=C(/C#N)C(=O)Nc1cc(Br)ccc1Br
inactive: [1] 0 | [2] 0 | [3] 0 | [4] 0 | [5] 0 | [6] 0 | [7] 0 | [8] 0 | [9] 0 | [10] 0 | [11] 0 | [12] 0 | [13] 0 | [14] 0 | [15] 0

COc1ccc(C(=O)Cc2c(CCN(C)C)cc3c(c2OC)OCO3)c(C(=O)O)c1OC [Narcétine]
inactive: [1] 0 | [2] 0 | [3] 0 | [4] 0 | [5] 0 | [6] 0 | [7] 0 | [8] 0 | [9] 0 | [10] 0 | [11] 0 | [12] 0 | [13] 0 | [14] 0 | [15] 0

CCN1C[C@@]2(COC)C3[C@@H](OC)[C@H]4[C@H]1C3([C@@H]1C[C@@]3(O)[C@H](OC(=O)c5ccccc5)[C@@H]1[C@]4(OC(C)=O)[C@@H](O)[C@@H]3OC)[C@H](OC)C[C@H]2O [Aconitine]
inactive: [1] 0 | [2] 0 | [3] 0 | [4] 0 | [5] 0 | [6] 0 | [7] 0 | [8] 0 | [9] 0 | [10] 0 | [11] 0 | [12] 0 | [13] 0 | [14] 0 | [15] 0

CNC(=O)Oc1ccc2c(c1)[C@]1(C)CCN(C)[C@@H]1N2C [Eserine sulfate, physostigmine sulfate]
inactive: [1] 0 | [2] 0 | [3] 0 | [4] 0 | [5] 0 | [6] 0 | [7] 0 | [8] 0 | [9] 0 | [10] 0 | [11] 0 | [12] 0 | [13] 0 | [14] 0 | [15] 0

NCC1(CC(=O)O)CCCCC1 [gabapentin]
inactive: [1] 0 | [2] 0 | [3] 0 | [4] 0 | [5] 0 | [6] 0 | [7] 0 | [8] 0 | [9] 0 | [10] 0 | [11] 0 | [12] 0 | [13] 0 | [14] 0 | [15] 0

C/C=C1/C[N+]2(C)CC[C@]34C(=C(C=O)[C@H]1C[C@@H]32)Nc1ccccc14 (stereo not given in full) [Fluorocurarine chloride]
inactive: [1] 0 | [2] 0 | [3] 0 | [4] 0 | [5] 0 | [6] 0 | [7] 0 | [8] 0 | [9] 0 | [10] 0 | [11] 0 | [12] 0 | [13] 0 | [14] 0 | [15] 0

CN1[C@@H]2C[C@@H](OC(=O)[C@H](CO)c3ccccc3)C[C@H]1[C@@H]1O[C@@H]12 [Scopolamine hydrobromide]
inactive: [1] 0 | [2] 0 | [3] 0 | [4] 0 | [5] 0 | [6] 0 | [7] 0 | [8] 0 | [9] 0 | [10] 0 | [11] 0 | [12] 0 | [13] 0 | [14] 0 | [15] 0

Cc1ccc(-c2nc3ccc(C)cn3c2CC(=O)N(C)C)cc1 [zolpidem]
inactive: [1] 0 | [2] 0 | [3] 0 | [4] 0 | [5] 0 | [6] 0 | [7] 0 | [8] 0 | [9] 0 | [10] 0 | [11] 0 | [12] 0 | [13] 0 | [14] 0 | [15] 0

OCC[N+]12CN3CN(CN(C3)C1)C2
inactive: [1] 0 | [2] 0 | [3] 0 | [4] 0 | [5] 0 | [6] 0 | [7] 0 | [8] 0 | [9] 0 | [10] 0 | [11] 0 | [12] 0 | [13] 0 | [14] 0 | [15] 0

O[C@H]1[C@H](O)[C@@H](O)CN2CC[C@H](O)[C@H]12 [Castanospermine]
inactive: [1] 0 | [2] 0 | [3] 0 | [4] 0 | [5] 0 | [6] 0 | [7] 0 | [8] 0 | [9] 0 | [10] 0 | [11] 0 | [12] 0 | [13] 0 | [14] 0 | [15] 0

Cc1nnc2n1-c1ccc(Cl)cc1C(c1ccccc1)=NC2 [alprazolam]
inactive: [1] 0 | [2] 0 | [3] 0 | [4] 0 | [5] 0 | [6] 0 | [7] 0 | [8] 0 | [9] 0 | [10] 0 | [11] 0 | [12] 0 | [13] 0 | [14] 0 | [15] 0

CN1C2CCC1CC(O)C2 (stereo not given) [Tropine]
inactive: [1] 0 | [2] 0 | [3] 0 | [4] 0 | [5] 0 | [6] 0 | [7] 0 | [8] 0 | [9] 0 | [10] 0 | [11] 0 | [12] 0 | [13] 0 | [14] 0 | [15] 0

CCN1C[C@]2(COC)CC[C@H](O)[C@@]34[C@@H]5C[C@H]6[C@H](OC(C)=O)[C@@H]5[C@](O)(C[C@@H]6OC)[C@H](C[C@H]23)[C@H]14 [Condelphine]
inactive: [1] 0 | [2] 0 | [3] 0 | [4] 0 | [5] 0 | [6] 0 | [7] 0 | [8] 0 | [9] 0 | [10] 0 | [11] 0 | [12] 0 | [13] 0 | [14] 0 | [15] 0

CN1[C@@H]2CC(=O)C[C@H]1[C@H](O)C2 [6-Hydroxytropinone]
inactive: [1] 0 | [2] 0 | [3] 0 | [4] 0 | [5] 0 | [6] 0 | [7] 0 | [8] 0 | [9] 0 | [10] 0 | [11] 0 | [12] 0 | [13] 0 | [14] 0 | [15] 0
